# Bioassay records: PubChem, The Scripps Research Institute Molecular Screening Center
# ssDAF12 agonist – activates DAF-12 receptor from parasite S. stercoralis. HEK293 ssDAF-12/GRIP1 lit1-tk-luc reporter, luminescence; % of 3 µM dafachronic acid response. activation, % at 6.8 µM. actives 1% (n = 370,000);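 active = activation above the mean over all tested compounds plus 3 SD, cut at about 0.9% in these data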;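 also: 0% = DMSO-only wells and 100% = 3 µM delta7-dafachronic acid wells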
# hcDAF12 agonist – activators of H. contortus DAF-12 nuclear receptor | HEK293 hcDAF-12 lit1-tk-luc reporter, luminescence; 0% DMSO, 100% Δ7-dafachronic acid | activation, % at 6.8 µM | actives 1.4% (n = 370,000) | AID 652067;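 active = activation above the mean of all tested compounds plus 3 SD, cut at about 5.5% in these data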;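 also: 100% = response to 3 µM Δ7-dafachronic acid high control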
# DAX1 inh-1 – inhibitors of human orphan nuclear receptor DAX1 (NR0B1); P51843; HEK293 Gal4-DAX1 luciferase reporter, luminescence; inhibition, % at 6.75 µM; actives 0.99% (n = 340,000);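 active = inhibition above the mean over all tested compounds plus 3 SD, cut at about 4.2% in these data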;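 also: 0% = DAX1-transfected cells with DMSO and 100% = empty-vector control cells with DMSO; inhibition shows as a rise in luminescence from relieved DAX1 repression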
# Target sequence (P51843 207-470 limits assumed): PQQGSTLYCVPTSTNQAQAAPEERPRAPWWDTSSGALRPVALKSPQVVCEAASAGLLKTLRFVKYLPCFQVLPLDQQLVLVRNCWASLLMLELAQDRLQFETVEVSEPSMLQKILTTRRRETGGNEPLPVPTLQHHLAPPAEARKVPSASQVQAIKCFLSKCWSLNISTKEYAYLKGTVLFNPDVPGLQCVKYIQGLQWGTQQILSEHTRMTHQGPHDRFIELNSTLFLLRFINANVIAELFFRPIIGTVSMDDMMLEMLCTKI
# DAX1 inh-2 – blocks DAX1 repression of SF-1 activated StAR promoter | inhibition, % at 6.8 µM | AID 652010 | HEK293T StAR-luciferase reporter, SF-1/DAX-1 repression relief | actives 1.1% (n = 370,000);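 active = inhibition above the mean over all tested compounds plus 3 SD, cut at about 3.6% in these data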;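 also: 0% = DAX-1 cells with DMSO and 100% = cells lacking DAX-1 with DMSO; higher inhibition means more luminescence from relief of DAX-1 repression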
# hgDAF12 agonist – agonists of H. glycines DAF-12 nuclear receptor. HEK293 GAL4-hgDAF12 UAS-luciferase reporter, agonist luminescence; normalized to butyrate control. AID 687014. activation, % at 6.8 µM. actives 1.8% (n = 370,000);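 active = activation above a cutoff set at the mean of all screened compounds plus 3 SD, cut at about 10% in these data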;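 also: 0% = DMSO wells and 100% = sodium butyrate wells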
# SMARCA2 act – activators of SMARCA2 function. MG213 cells, MMTV-luciferase reporter, dexamethasone, overnight. activation, % at 9.1 µM. actives 1% (n = 370,000). AID 652017; in the data active = activation above about 7.8%;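 also: 0% = vehicle wells and 100% = reference activator wells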
# DAX1 inh confirm – NR0B1 (human) inhibition, confirmation. shares compounds with DAX1 inh-2. HEK293T StAR-promoter luciferase reporter, SF-1/DAX-1 repression. inhibition, % at 6.8 µM. actives 87% (n = 2,400). AID 652134;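 active = inhibition above the average of every tested compound plus 3 SD, cut at about 3.8% in these data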;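 also: 0% = DAX-1 cells with DMSO and 100% = no DAX-1 control cells with DMSO; active compounds raise luminescence by relieving repression of the StAR reporter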
# SF1 mutant ctr – nonselective inhibitor or artifact in SF-1 mutant DAX1 counter-screen. actives 78% (n = 2,400). shares compounds with DAX1 inh-2. HEK293 StAR-luciferase, SF-1 AF2 mutant, luminescence. inhibition, % at 6.8 µM;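 active = inhibition above the mean of all tested compounds plus 3 SD, cut at about 3% in these data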;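 also: 0% = DAX-1 transfected cells with DMSO and 100% = cells without DAX-1 with DMSO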
# LXR ag – LXR-beta agonism as hcDAF-12 counter-screen. HEK293 Gal4-LXR tk-luc reporter, luminescence, 24 h; normalized: DMSO 0%, positive control 100%. activation, % at 6.8 µM. 3,400 tested, under 10 active. AID 743027. shares compounds with hcDAF12 agonist;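 active = mean percent activation of the reporter above a cutoff set as the average over tested compounds plus their standard deviation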
# Target sequence (P55055 whole entry, looked up, the tested form may be a part): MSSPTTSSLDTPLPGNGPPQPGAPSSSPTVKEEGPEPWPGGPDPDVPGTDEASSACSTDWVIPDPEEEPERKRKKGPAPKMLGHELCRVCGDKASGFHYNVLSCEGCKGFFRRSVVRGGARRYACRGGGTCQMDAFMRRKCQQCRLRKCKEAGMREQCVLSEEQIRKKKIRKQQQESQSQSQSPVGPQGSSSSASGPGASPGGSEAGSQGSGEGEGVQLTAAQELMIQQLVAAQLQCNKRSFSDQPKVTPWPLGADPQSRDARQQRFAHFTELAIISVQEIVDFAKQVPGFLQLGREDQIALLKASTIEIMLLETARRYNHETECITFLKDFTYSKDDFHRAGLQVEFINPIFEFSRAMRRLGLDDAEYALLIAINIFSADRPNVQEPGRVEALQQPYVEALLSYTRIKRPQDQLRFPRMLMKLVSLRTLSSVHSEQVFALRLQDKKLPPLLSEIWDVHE
# hcDAF12 ag – hcDAF-12 agonism, confirmation assay; shares compounds with hcDAF12 agonist; HEK293 hcDAF-12 lit1-tk-luc reporter, luminescence; % of Δ7-dafachronic acid response; activation, % at 6.8 µM; actives 61% (n = 3,400);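 active = mean activation across triplicate tests above the threshold derived from the earlier primary screen, cut at about 5.5% in these data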;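 also: 0% = DMSO only wells and 100% = 3 µM Δ7-dafachronic acid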
# hgDAF12 ag – confirmation of H. glycines DAF-12 agonists | shares compounds with hgDAF12 agonist | HEK293 GAL4-hgDAF12 luciferase reporter, agonist mode; percent of butyrate response | activation, % at 6.8 µM | actives 80% (n = 3,300) | AID 743050;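 active = mean activation over triplicate wells above the hit cutoff derived from the earlier primary screen, cut at about 11% in these data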;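 also: 0% = DMSO low control and 100% = 2 mM sodium butyrate high control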
# LXRb DAF12 ctr – counter-screen for DAF-12 agonists: agonists of human LXR-beta | shares compounds with hgDAF12 agonist | HEK293 Gal4-LXR luciferase reporter, 24 h | activation, % at 6.8 µM | 3,300 tested, under 10 active;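 active = mean activation of the triplicate above a set limit carried over from the primary screen, none filed active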
# Starred values were filed as active, the others as inactive; x = no result shown. Most compounds without a hit are left out; they make up all but 4.8% or so of the library.
SMILES,ssDAF12 agonist,hcDAF12 agonist,DAX1 inh-1,DAX1 inh-2,hgDAF12 agonist,SMARCA2 act,DAX1 inh confirm,SF1 mutant ctr,hgDAF12 ag,LXRb DAF12 ctr,others
Cc1nn(CC(=O)N2c3ccccc3NC(=O)C2(C)C)c(C)c1[N+](=O)[O-],-1,-1,-3,1,1,-6,x,x,x,x,
CCOc1ccc(NC(=O)c2nn(C)cc2Br)cc1,0,1,2,2,7,5,x,x,x,x,
O=[N+]([O-])c1ccccc1OCCCn1cnc2ccccc21,-1,0,2,5.5*,17*,6,7.2*,4.3*,16*,1,
Cc1ccc(-n2c(SC/C=C/c3ccccc3)nnc2-c2ccco2)cc1,-2,-3,x,0,-1,-3,x,x,x,x,
Cc1nc(NC(=O)c2csc3ccccc23)sc1C,1.5*,13*,2,5.1*,24*,5,12*,5.0*,20*,1,LXR ag=2;hcDAF12 ag=9.7*
COc1cccc(NC(=O)C(=S)NC2CCCCC2)c1,0,7.2*,2,9.2*,23*,5,12*,7.9*,18*,1,LXR ag=2;hcDAF12 ag=7.2*
CC(C)[C@H](NC(=O)c1cccs1)C(=O)N1CCC[C@H]1C(=O)NCc1ccccc1,-1,1,x,0,-1,2,x,x,x,x,
Cc1ccc(-c2c3c(nc4sc(C(N)=O)c(N)c24)CCC3)cc1,-1,-1,1,-1,3,0,x,x,x,x,
COc1ccc(/C=C/c2nc(-c3ccccc3O)n[nH]2)cc1,0,6.5*,2,4.6*,20*,3,14*,8.4*,18*,0,
O=C(COC(=O)C1CCN(S(=O)(=O)c2cc([N+](=O)[O-])ccc2Cl)CC1)Nc1ncc(Cl)cc1Cl,0,2,0,0,-2,-2,x,x,x,x,
Cc1cccc(OCC(=O)Nc2ccc3c(c2)OCO3)c1C,-1,-1,1,0,2,-4,x,x,x,x,
CN1CCC(N2CCN(C3CN(Cc4cn(Cc5ccc(F)cc5)nn4)S(=O)(=O)C3)CC2)CC1 (configuration not stated),-1,-1,x,3,4,-1,x,x,x,x,
Cc1ccc(CN2CCC=CS2(=O)=O)cc1,0,-1,x,-1,-3,-1,x,x,x,x,
CCC(=O)Nc1cccc(-c2ccc(N3CCCCC3)nn2)c1,0,5.9*,-1,15*,14*,6,10*,4.7*,15*,1,
O=Cc1ccc(OCC(=O)N2CCc3ccccc32)c(Br)c1,0,2,0,2,7,-1,x,x,x,x,
CC(C)c1nnc(NC(=O)COc2ccc3ccccc3c2)s1,-1,-2,0,-1,-1,-1,x,x,x,x,
O=C(CN(CCc1ccccc1)S(=O)(=O)c1ccc(F)cc1)N1CCOCC1,-1,-3,x,0,0,1,x,x,x,x,
Cc1ccc(C(=O)Nc2nc3ccccc3s2)s1,1,12*,1,4.8*,21*,-1,16*,6.2*,22*,1,LXR ag=2;hcDAF12 ag=11*
COCCn1c(C)cc(C(=O)COC(=O)c2ccc(-n3nc(C)cc3C)cc2)c1C,-1,-1,-1,1,-3,0,x,x,x,x,
O=C(Nc1ccc2c(c1)Cc1ccccc1-2)c1ccco1,0,6.3*,3,5.6*,17*,3,17*,10*,21*,1,
Cc1ccc2cc(CCNC(=O)c3cccs3)c(=O)[nH]c2c1C,-1,4,3,5.6*,19*,1,6.8*,3.7*,18*,1,
O=C(CSc1nnc(-c2ccccc2)n1-c1ccc(Cl)cc1)Nc1ccccc1-c1ccccc1,-2,-2,x,-1,-2,-6,x,x,x,x,
O=C(OCC(=O)N1CCc2ccccc2C1)c1c(F)cccc1Cl,0,4,2,5.6*,16*,6,10*,7.3*,18*,1,
CCOC(=O)c1ccc(Nc2ccc(C(C)=O)cc2)cc1,1.3*,7.7*,x,9.0*,21*,4,7.0*,5.7*,19*,1,LXR ag=1;hcDAF12 ag=10*
CCCC1CCC2(CC1)CCC2OC(=O)Nc1ccc(F)cc1 (configuration not stated),-2,-2,x,x,3,x,x,x,x,x,
SMILES,ssDAF12 agonist,hcDAF12 agonist,DAX1 inh-1,DAX1 inh-2,hgDAF12 agonist,SMARCA2 act,DAX1 inh confirm,SF1 mutant ctr,hgDAF12 ag,LXRb DAF12 ctr,others
CN(Cc1ccccc1)C(=O)OCc1cn(Cc2ccc(F)cc2)nn1,-1,-2,x,0,0,2,x,x,x,x,
O=C(Nc1ccccc1)c1ccc2ccccc2n1,1.9*,18*,5.6*,5.4*,19*,2,13*,9.8*,22*,1,LXR ag=1;hcDAF12 ag=16*
COC(=O)[C@H](CC(C)C)N(Cc1cn(Cc2ccc(C)cc2)nn1)S(=O)(=O)c1ccccc1Br,-1,-4,x,-1,-6,-5,x,x,x,x,
Cc1cccc(/C(N)=N/OC(=O)c2ccc3c(c2)OCO3)c1,0,8.6*,1,5.4*,15*,3,11*,6.8*,14*,1,LXR ag=1;hcDAF12 ag=6.7*
C#CCCN([C@H](C(=O)OC)C(C)CC)S(=O)(=O)c1ccccc1Br (some centres not stated),-2,-3,x,-1,-3,-3,x,x,x,x,
COc1ccc(-c2csc(Nc3ccccc3)n2)cc1,0,5,2,7.4*,21*,2,13*,8.2*,20*,1,
CCOc1ccc(-n2c(SCC(=O)Nc3ccc4cn[nH]c4c3)nnc2-c2ccc(C(C)(C)C)cc2)cc1,-1,-1,x,-1,3,-3,x,x,x,x,
Cc1ccnc(NC(=O)COc2ccc3c(c2)CCC3)c1,0,5,-3,14*,14*,4,12*,4.2*,12*,1,
CCn1c(C)cc(C(=O)CSc2nnnn2C2CCCC2)c1C,0,3,3,9.6*,13*,4,13*,7.4*,17*,1,
